Reference: the supplement of paper PMC11172423
Unmarked numbers belong to inactive results.

test system: Falciformispora senegalensis CBS197.79; experiment: growth relative to untreated control; higher = less inhibition, active = 20 or less; conditions: 100 µM
Method in brief: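 Hyphal fragments of M. mycetomatis MM55 or F. senegalensis CBS197.79 were suspended in colourless RPMI 1640 with L-glutamine and MOPS at 68–72% transmission at 660 nm. They were exposed in 96-well plates to compound at 100 or 25 µM for 7 days at 37 °C. Viability was read with MTS (2 h, 490 nm) or resazurin (600 nm). Growth is metabolic activity relative to the untreated growth control, both corrected with a medium-plus-dye blank.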

Row | SMILES | growth
1 | O=C(c1ccc(Nc2nccc(-c3cc(Cl)cc(C(F)(F)F)c3)n2)cc1)N1CC(O)C1 | 93.2%
2 | Cc1ccc(Cl)cc1NC(=O)c1c(-c2ccccc2Cl)noc1C | 80.1%
3 | Nc1nc(Nc2ccc3c(c2)CC[C@@H](N2CCCC2)CC3)nn1-c1cc2c(nn1)-c1ccccc1CCC2 | 5.2% (active)
4 | OC1(CN2CCC(Oc3cccc(C(F)(F)F)c3)CC2)CCNC1 (stereo unspecified) | 19.1% (active)
5 | COc1ccc(-c2ccc3c(-c4ccc(F)cc4)cnc(N)c3c2)cn1 | 75.2%
6 | CN(c1ncc2nc(Nc3cc(Cl)cc(C(F)(F)F)c3)n(C3CCNCC3)c2n1)C1CC1 | 12.3% (active)
7 | COc1cc2c3cc1Oc1c(OC)c(OC)cc4c1[C@@H](Cc1ccc(O)c(c1)Oc1ccc(cc1)C[C@@H]3N(C)CC2)N(C)CC4 | 12.6% (active)
8 | C[C@@H]1CCCN1CCc1cc2cc(-c3ccc(C#N)cc3)ccc2o1 | 17.8% (active)
9 | CCN1C(=O)N(CCC(C)C)C2(CCN(Cc3cc(O)cc(Cl)c3)CC2)C1=O | 92.9%
10 | O=C(Nc1ccc(Cl)c(C(F)(F)F)c1)Nc1ccc(Cl)c(C(F)(F)F)c1 | 88.1%
11 | Cc1cnc2nc(NC3COc4ccccc43)nc(NC(C3CC3)C3CC3)c2c1 (stereo unspecified) | 33.4%
12 | O=C(NC(CCO)C1CCCCC1)c1cc2ccc(C(F)(F)F)cc2[nH]1 (stereo unspecified) | 100%
13 | Cc1cccc(C=NNc2cc(N3CCOCC3)nc(OCCc3ccccn3)n2)c1 | 101%
14 | Nc1nc2ccccc2n1CC(O)c1ccc(Cl)cc1Cl (stereo unspecified) | 30.8%
15 | CCOc1cc([C@@H](CS(C)(=O)=O)N2C(=O)c3cccc(NC(C)=O)c3C2=O)ccc1OC | 99.6%
16 | C[C@@H](O[C@H]1OCCN(Cc2n[nH]c(O)n2)[C@H]1c1ccc(F)cc1)c1cc(C(F)(F)F)cc(C(F)(F)F)c1 | 103%
17 | CN(C)C[C]1[CH][CH][CH][C]1CNc1ccnc2cc(Cl)ccc12.[CH]1[CH][CH][CH][CH]1.[Fe] | 58%
18 | CCc1ccc2c(c1O)CCN(C)C2Cc1ccccc1Cl (stereo unspecified) | 27.8%

Row | SMILES | growth
19 | Cc1nn(C2CCS(=O)(=O)C2)c(C)c1C1Nc2ccccc2C(=O)N1Cc1ccc2c(c1)OCO2 (stereo unspecified) | 93.6%
20 | Cc1ccc(NC(=O)c2ccc(CN3CCN(C)CC3)cc2)cc1Nc1nccc(-c2cccnc2)n1 | 103%
21 | Cc1cccc(-c2noc(-c3ccccc3)n2)c1 | 99.4%
22 | CC(C)(C)NC(=O)N[C@H](C(=O)N1C[C@H]2[C@@H]([C@H]1C(=O)NC(CC1CCC1)C(=O)C(N)=O)C2(C)C)C(C)(C)C (stereo partly specified) | 101%
23 | COc1ccc(C(=O)N2CCC3(CC2)C(=O)N(CC(=O)NCC2CCCCC2)CN3c2ccccc2)c(OC)c1 | 85.8%
24 | CC(C)(C)NCc1cc(Nc2ccnc3cc(Cl)ccc23)c2c(c1O)CCCC2 | 101%
25 | O=C(Nc1ncccc1O)c1ccc(N2CCOCC2)nc1 | 81.4%
26 | CCCCCOc1ccc(-c2ccc(-c3ccc(C(=O)N[C@H]4C[C@@H](O)[C@@H](O)NC(=O)[C@@H]5[C@@H](O)[C@@H](C)CN5C(=O)[C@H]([C@@H](C)O)NC(=O)[C@H]([C@H](O)[C@@H](O)c5ccc(O)cc5)NC(=O)[C@@H]5C[C@@H](O)CN5C(=O)[C@H]([C@@H](C)O)NC4=O)cc3)cc2)cc1 | 67.5%
27 | CCC1=C(c2ccc(C)cc2)S(=O)(=O)N=C1N1CCC(C(=O)NCCN2CCCCC2C)CC1 (stereo unspecified) | 88.6%
28 | CS(=O)(=O)NC1CCN(C(=O)c2ccc(Nc3nccc(-c4cc(Cl)cc(C(F)(F)F)c4)n3)cc2)C1 (stereo unspecified) | 82.5%
29 | Clc1ccc2c(N3CCN(CCCN4CCN(c5ccnc6cc(Cl)ccc56)CC4)CC3)ccnc2c1 | 101%
30 | CCN1CCC(c2cc(C)c3nc(-c4cc5c(C)nc(C)cn5n4)cc(=O)n3c2)CC1 | 107%
31 | O=C(Nc1ccc([N+](=O)[O-])cc1Cl)c1cc(Cl)ccc1O | 0% (active)
32 | FC(F)(F)c1ccnc(Nc2cn3cc(-c4ccc(N5CCOCC5)nc4)ccc3n2)n1 | 92.1%
33 | CN(C)CCCN1c2ccccc2CCc2ccc(Cl)cc21 | 12.5% (active)
34 | NS(=O)(=O)OC[C@@H]1C[C@@H](n2ccc3c(N[C@H]4CCc5ccccc54)ncnc32)C[C@@H]1O | 101%
35 | CCO[C@@H]1[C@@H](OC)[C@H](C)O[C@@H](O[C@@H]2C[C@H]3CC[C@@H]4[C@@H](C=C5C(=O)[C@H](C)[C@@H](O[C@H]6CC[C@H](N(C)C)[C@@H](C)O6)CCC[C@H](CC)OC(=O)C[C@H]54)[C@@H]3C2)[C@@H]1OC | 85.7%
36 | CC[C@H](NC(=O)c1cc2c(F)cccc2[nH]1)c1ccccc1 | 99%
